# According to PubChem BioAssay:
# Records with an inconclusive call do not appear. For part of these data: Results with a measured potency or affinity are listed apart. Activity calls are given as the source filed them.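 Rule for the calls, unless noted: active = thallium flux through the channel raised or lowered by more than 3 SD from vehicle-only wells, actives on both sides; inactive = the rest.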
# Assays:
# [1] = hESC survival regulators, cell-based (AID 493140; call rule not given here;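 note: cells exposed to compounds for four days before counting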); conditions: human embryonic stem cell survival screen; stronger effect = higher value
# [2] = growth inhibition of DIPG glioma cells, dose response, cell-based, JHH-DIPG-1, MIPE4.0, CellTiter-Glo, qHTS (AID 1347062; cut-off not given, nearly all actives have AC50 up to about 27 µM;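 for AC50: cells exposed to compound for two days before readout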); conditions: JHH-DIPG-1 viability, CellTiter-Glo ATP luminescence
# F380Y/beta1 = assay: modulators of BK channel variants, profiling panel, selectivity assay, cell-based, U2OS BacMam, thallium flux, beta subunits (AID 1259406); conditions: at 30 µM;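 note: initial slope of Thallos dye fluorescence rise after thallium is added; log ratio against the mean of 0.3% DMSO vehicle wells on the same plate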
# F380Y/beta4 = assay: as above; conditions: at 30 µM
# R275C/beta4 = assay: as above; conditions: at 30 µM
# R275C/Slo1WT/beta2 = assay: as above; conditions: at 30 µM
# [3] = tested on: Neuropilin-2 / VEGF-C interaction (human); assay: inhibitors of NRP2–VEGF-C binding, biochemical, microplate binding format, z-score (AID 743281; call rule not given here); conditions: microplate NRP2/VEGF-C binding assay; stronger effect = lower value
# [4] = modifiers of HSF1 nuclear foci, imaging, Selleck Cancer Library (AID 1347162; in the data active = plate-normalised HSF1 focus index below about 0.46); conditions: human cells, at 10 µM; SSMD: measured here: HSF1 foci SSMD mean; cell count: measured here: cell number; plate-normalised HSF1 focus index: stronger effect = lower value
# [5] = phospholipid biosynthesis inhibitors in animal cells, primary screen, cell-based, LOPAC library, screen 4 (AID 1347384; call rule not given here); conditions: phospholipid biosynthesis inhibition screen, at 10 µM
# [6] = circadian clock period modulators, cell-based, LOPAC library, luminescence reporter (AID 2774; call rule not given here;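 note: values are relative to mean of DMSO wells on each plate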); conditions: circadian reporter cells, at 7 µM, actives lie on both sides
# [7] = tested on: Hepatitis C virus NS3 helicase; assay: HCV NS3 helicase inhibitors, primary screen, biochemical, fluorescence polarization, LOPAC1280 library (AID 687035; in the data active = inhibition above about 37%); conditions: Purified HCV NS3 helicase, Cy5-dT15 ssDNA binding fluorescence polarization; stronger effect = higher value; concentration not given here
# [8] = Cy5 fluorescence quenching or enhancement artefacts, artefact control for HCV NS3 helicase inhibitor project, biochemical, LOPAC1280 (AID 687037; call rule not given here); conditions: Cy5-DNA-NS3h complex fluorescence interference counterscreen
# [9] = polyglutamine-triggered caspase-3 activation inhibitors, cell-based (AID 1583); conditions: polyglutamine-induced caspase-3 activation, cell assay; stronger effect = higher value;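 tested at 10 µM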
# [10] = suppressors of polyQ aggregation in yeast, 75Q-TubU reporter (AID 1593); conditions: Yeast 75Q polyglutamine aggregation reporter
# [11] = rescue of polyQ-huntingtin neuronal dysfunction in worms, whole organism, C. elegans mechanosensory neurons, N-terminal huntingtin (AID 1599); conditions: touch response, stronger effect = higher value
# [12] = inhibitors of mitochondrial cytochrome c release, biochemical, purified mitochondria (AID 1603); conditions: stronger effect = lower value;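 note: mouse liver mitochondria challenged with calcium chloride; signal normalized to the plate average as 100%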
# [13] = inhibitors of polyQ protein aggregation (AID 1604); conditions: polyglutamine-induced protein aggregation inhibition assay; stronger effect = higher value; tested at 2.5 µM
# [14] = enhancers of glutamate uptake in motor neurons, MN-1 cell line (AID 1612); conditions: MN-1 motor neuron cells, stronger effect = higher value;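 note: tested at 1 µM final; 0% = mean of DMSO vehicle wells on each plate; positive means more glutamate uptake than control and negative means less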
# [15] = suppressors of polyglutamine aggregation in yeast, 75Q-TubH (AID 1616); conditions: S. cerevisiae 75Q-TubH polyglutamine aggregation suppression; stronger effect = higher value
# [16] = tested on: Aerobactin synthetase IucA (Klebsiella pneumoniae); assay: IucA aerobactin synthetase inhibitors, biochemical, Tocris library, absorbance (AID 1345561; call rule not given here;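 note: 100% = enzyme without compound and 0% = no enzyme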); conditions: purified IucA enzyme assay, absorbance (OD) read-out; stronger effect = lower value;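 tested at 8 µM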
smiles,measurement,setting,value
C[C@H](CCC(=O)O)[C@H]1CC[C@H]2[C@@H]3[C@@H](O)C[C@@H]4C[C@H](O)CC[C@]4(C)[C@H]3CC[C@]12C,survival,[1],4.92 (inactive)
same,AC50,[2],20.9 µM (active)
same,log fold change Tl+ flux,F380Y/beta1,0.0488 (inactive)
same,log fold change Tl+ flux,F380Y/beta4,0.0547 (inactive)
same,log fold change Tl+ flux,R275C/beta4,-0.0188 (inactive)
same,log fold change Tl+ flux,R275C/Slo1WT/beta2,-0.0131 (inactive)
OC[C@H]1O[C@@H](Oc2cc(O)cc(/C=C/c3ccc(O)cc3)c2)[C@H](O)[C@@H](O)[C@@H]1O,z-score,[3],0.265 (inactive)
same,outcome,[2],inactive
same,log fold change Tl+ flux,F380Y/beta1,-0.0141 (inactive)
same,log fold change Tl+ flux,F380Y/beta4,-0.0711 (inactive)
same,log fold change Tl+ flux,R275C/beta4,0.00405 (inactive)
same,log fold change Tl+ flux,R275C/Slo1WT/beta2,0.104 (active)
Nc1ccn([C@@H]2O[C@H](CO)[C@@H](O)C2O)c(=O)n1 (stereo partly drawn),z-score,[3],0.042 (inactive)
same,outcome,[2],inactive
same,SSMD,[4],-7.27
same,cell count,[4],7440
same,plate-normalised HSF1 focus index,[4],0.739 (inactive)
same,outcome,[5],inactive
CC(=O)OCC(=O)[C@@]1(O)CC[C@H]2[C@@H]3C[C@H](C)C4=CC(=O)C=C[C@]4(C)[C@H]3[C@@H](O)C[C@@]21C,log fold change Tl+ flux,F380Y/beta1,0.0602 (inactive)
same,log fold change Tl+ flux,F380Y/beta4,0.0393 (inactive)
same,log fold change Tl+ flux,R275C/beta4,0.0801 (inactive)
same,log fold change Tl+ flux,R275C/Slo1WT/beta2,0.0333 (inactive)
CCN1CCN(C(=O)N[C@@H](C(=O)N[C@@H]2C(=O)N3[C@@H]2SC(C)(C)[C@@H]3C(=O)O)c2ccccc2)C(=O)C1=O,survival,[1],1.83 (inactive)
same,log fold change Tl+ flux,F380Y/beta1,0.00225 (inactive)
same,log fold change Tl+ flux,F380Y/beta4,-0.0114 (inactive)
same,log fold change Tl+ flux,R275C/beta4,0.0304 (inactive)
same,log fold change Tl+ flux,R275C/Slo1WT/beta2,0.0399 (inactive)
CN=C(N)NCCC[C@H](N)C(=O)O,period change,[6],-0.035 h (inactive)
same,inhibition,[7],0% (inactive)
same,fluorescence ratio (interference),[8],1 (inactive)
same,z-score,[3],-0.991 (inactive)
same,outcome,[5],inactive
O=C(O[C@@H]1Cc2c(O)cc(O)cc2O[C@@H]1c1cc(O)c(O)c(O)c1)c1cc(O)c(O)c(O)c1,z-score,[3],2.31 (inactive)
same,SSMD,[4],0.931
same,cell count,[4],6910
same,plate-normalised HSF1 focus index,[4],1.03 (inactive)
Cc1ccc(N(CC2=NCCN2)c2cccc(O)c2)cc1,inhibition,[9],0.92%
same,score,[10],1.23
same,rescue above control,[11],-6.1
same,cytochrome c release ratio,[12],0.77
same,inhibition of aggregation,[13],56.3%
same,glutamate uptake change,[14],-12.3%
same,aggregation suppression score,[15],1.42
same,period change,[6],-0.015 h (inactive)
same,survival,[1],15.2 (inactive)
same,inhibition,[7],-6% (inactive)
same,fluorescence ratio (interference),[8],0.9 (inactive)
same,outcome,[2],inactive
same,outcome,[5],inactive
COc1ccc(-c2oc3c(CC=C(C)C)c(O[C@@H]4O[C@H](CO)[C@@H](O)[C@H](O)[C@H]4O)cc(O)c3c(=O)c2O[C@@H]2O[C@@H](C)[C@H](O)[C@@H](O)[C@H]2O)cc1,z-score,[3],0.976 (inactive)
same,log fold change Tl+ flux,F380Y/beta1,0.00909 (inactive)
same,log fold change Tl+ flux,F380Y/beta4,-0.0291 (inactive)
same,log fold change Tl+ flux,R275C/beta4,-0.0348 (inactive)
same,log fold change Tl+ flux,R275C/Slo1WT/beta2,0.0155 (inactive)
CC(=O)OCC(=O)[C@@]1(O)CC[C@H]2[C@@H]3CCC4=CC(=O)CC[C@]4(C)[C@H]3[C@@H](O)C[C@@]21C,log fold change Tl+ flux,F380Y/beta1,-0.0206 (inactive)
same,log fold change Tl+ flux,F380Y/beta4,0.0297 (inactive)
same,log fold change Tl+ flux,R275C/beta4,-0.0187 (inactive)
same,log fold change Tl+ flux,R275C/Slo1WT/beta2,-0.0133 (inactive)
CC(CCc1ccccc1)NCC(O)c1ccc(O)c(C(N)=O)c1 (stereo not drawn),inhibition,[9],1.38%
same,score,[10],1.61
same,rescue above control,[11],19.4
same,cytochrome c release ratio,[12],0.72
same,inhibition of aggregation,[13],83.1%
same,glutamate uptake change,[14],-2.28%
same,aggregation suppression score,[15],1.14
same,period change,[6],-0.45 h (inactive)
same,survival,[1],19.1 (inactive)
same,inhibition,[7],-4% (inactive)
same,fluorescence ratio (interference),[8],1 (inactive)
same,outcome,[5],inactive
same,log fold change Tl+ flux,F380Y/beta1,0.0226 (inactive)
same,log fold change Tl+ flux,F380Y/beta4,0.0997 (inactive)
same,log fold change Tl+ flux,R275C/beta4,0.0314 (inactive)
same,log fold change Tl+ flux,R275C/Slo1WT/beta2,-0.0367 (inactive)
Cn1cc[nH]c1=S,inhibition,[9],14.9%
same,score,[10],1.43
same,rescue above control,[11],-4.12
same,cytochrome c release ratio,[12],1.1
same,inhibition of aggregation,[13],48%
same,glutamate uptake change,[14],-2.61%
same,aggregation suppression score,[15],1.46
same,survival,[1],1.42 (inactive)
same,log fold change Tl+ flux,F380Y/beta1,-0.0456 (inactive)
same,log fold change Tl+ flux,F380Y/beta4,0.0112 (inactive)
same,log fold change Tl+ flux,R275C/beta4,0.0185 (inactive)
same,log fold change Tl+ flux,R275C/Slo1WT/beta2,0.019 (inactive)
CC[C@H](C)C(=O)O[C@H]1CCC=C2C=C[C@H](C)[C@H](CC[C@@H]3C[C@@H](O)CC(=O)O3)[C@H]21,period change,[6],0.035 h (inactive)
same,inhibition,[7],-1% (inactive)
same,fluorescence ratio (interference),[8],0.9 (inactive)
same,z-score,[3],-1.1 (inactive)
same,remaining activity,[16],123% (inactive)
same,outcome,[5],inactive
CN1CCN(CC/C=C2/c3ccccc3Sc3ccc(S(=O)(=O)N(C)C)cc32)CC1,period change,[6],0.09 h (inactive)
C[C@]12CC[C@@H]3c4ccc(O)cc4CC[C@H]3[C@@H]1CC[C@@H]2O,period change,[6],0.19 h (inactive)
same,survival,[1],11.2 (inactive)
same,inhibition,[7],-3% (inactive)
same,fluorescence ratio (interference),[8],1 (inactive)
same,SSMD,[4],2.53
same,cell count,[4],7010
same,plate-normalised HSF1 focus index,[4],1.15 (inactive)
same,outcome,[5],inactive
CC1(C)S[C@@H]2[C@H](NC(=O)[C@H](N)c3ccc(O)cc3)C(=O)N2[C@H]1C(=O)O,survival,[1],6.33 (inactive)
same,log fold change Tl+ flux,F380Y/beta1,0.0448 (inactive)
same,log fold change Tl+ flux,F380Y/beta4,-0.0174 (inactive)
same,log fold change Tl+ flux,R275C/beta4,0.0282 (inactive)
same,log fold change Tl+ flux,R275C/Slo1WT/beta2,0.0404 (inactive)
CN(C)CCC(c1ccc(Cl)cc1)c1ccccn1 (stereo not drawn),inhibition,[9],-45.4%
same,score,[10],1.36
same,rescue above control,[11],7.64
same,cytochrome c release ratio,[12],0.61
same,inhibition of aggregation,[13],-12.5%
same,glutamate uptake change,[14],-7.91%
same,aggregation suppression score,[15],1.27
same,period change,[6],-0.5 h (inactive)
same,survival,[1],24.1 (inactive)
same,inhibition,[7],-6% (inactive)
same,fluorescence ratio (interference),[8],0.9 (inactive)
same,z-score,[3],0.208 (inactive)
same,outcome,[5],inactive
same,log fold change Tl+ flux,F380Y/beta1,-0.0189 (inactive)
same,log fold change Tl+ flux,F380Y/beta4,0.0511 (inactive)
same,log fold change Tl+ flux,R275C/beta4,0.0326 (inactive)
same,log fold change Tl+ flux,R275C/Slo1WT/beta2,0.0403 (inactive)
